Measured values as given in PubChem BioAssay AID1259422 (The Scripps Research Institute Molecular Screening Center, 2018).
Several values for one entry are separate records, joined by “and”; a condition that tells them apart may be missing. Equal entries are not always repeated. Hit rate of the full screen: of about 640,000 compounds, about 9,300 (1.5%) were called active. Cut-off read from the data, not from the text of the source: active = inhibition above about 32%; inactive = the rest. The entries come from a sample that favours actives as a whole.

experiment: TEAD-YAP interaction inhibition, primary screen, TEAD-YAP interaction inhibitor project, luminescence, HEK-TIYL cells (AID 1259422); settings: TEAD-Gal4/YAP UAS-luciferase luminescence, at 9.12 µM, active compounds read high;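 note: 0% = median of test compound wells and 100% = reference inhibitor wells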

| Structure (SMILES) | inhibition |
| --- | --- |
| C=CCNC(=O)C1CCCN(S(=O)(=O)c2ccc(F)cc2)C1 (centres undefined) | 1.52% (inactive) |
| CCCNC1=C(c2ccc(OC)cc2)C(=O)c2ccccc21 | -14.6% (inactive) |
| COCCOC(=O)c1c(C)oc2ccc(NS(=O)(=O)c3ccc(Cl)cc3)cc12 | -2.27% (inactive) |
| CCn1c(=O)[nH]c(=O)c2c(C(F)(F)F)cc(C(F)(F)F)nc21 | -11.4% (inactive) |
| O=C(/C=C/c1cccs1)N1CC[C@@H]2[C@H](CCCN2C(=O)c2ccc3[nH]ccc3c2)C1 | -4% (inactive) |
| COc1ccc(CCNc2nc(Nc3ccc(-n4ccnc4)cc3)nc3c2ncn3-c2ccsc2)cc1 | 65.1% (active) |
| COc1ccccc1Nc1cc(C)nc2ccc(Cl)cc12 | 4.34% (inactive) |
| CCOC(=O)C1(CO)NC(c2ccc(O)cc2)C2C(=O)N(C)C(=O)C21 (centres undefined) | -8.15% (inactive) |
| COc1cc(NC(=O)CC(C)C)c(C(=O)O)cc1OC | 12.1% (inactive) |
| CC1=CN2C(=N)/C(=C/c3cc(C)n(-c4ccc(F)cc4)c3C)C(=O)N=C2S1 | -6.11% (inactive) |
| COc1ccc(NC(=O)c2ccco2)cc1NC(=O)c1ccc(-c2ccccc2[N+](=O)[O-])o1 | 34.4% (active) |
| Cc1cccc(N2CCN(C(=O)c3ccc4c(c3)C(=O)N(CCC3=CCCCC3)C4=O)CC2C)c1 (centres undefined) | -3.98% (inactive) |
| CN(C)c1nc(N)nc(CSc2ccccn2)n1 | -4.14% (inactive) |
| O=C(Cc1ccsc1)N1CCC2(CC1)CC2C(=O)N1CCN(Cc2ccccc2)CC1 (centres undefined) | 7.69% (inactive) |
| CC(=O)c1c(C)[nH]c(C(=O)Nc2ccc(Cl)c(C(F)(F)F)c2)c1C | 3.78% (inactive) |
| CC(C)n1cnc2c(NC3CCN(Cc4ccccc4)CC3)nc(Nc3ccc(N4CCOCC4)cc3)nc21 | 55.8% (active) |
| Cc1cnc(Nc2ccc(C(F)(F)F)cc2)nc1Nc1ccccc1 | 11.3% (inactive) |
| CN1/C(=C/C(=S)C(C)(C)C)Sc2ccccc21 | -12.6% (inactive) |
| COc1ccc(C(=O)N/N=C/c2c(O)ccc3ccccc23)cc1 | 58.3% (active) |
| CC(=O)Oc1ccc2occ(C(=O)c3ccc(C)cc3)c2c1 | 41% (active) |
| CCOC(=O)c1cc(-c2nnc(-c3ccccc3)o2)c(C)nc1C | -1.76% (inactive) |
| COc1cc(C(=O)N/N=C/c2c(Cl)[nH]c(=O)n2-c2ccccc2)cc(OC)c1OC | 72.6% (active) |
| CC(=O)c1c(C)oc2c1cc(NS(=O)(=O)c1cccc3cccnc13)c1ccccc12 | -0.78% (inactive) |
| O=[N+]([O-])c1ccc(Cl)c(S(=O)(=O)n2nnc3ccccc32)c1 | -1.22% (inactive) |

| Structure (SMILES) | inhibition |
| --- | --- |
| Cc1nc2scc(-c3cccs3)c2c(=O)n1N | 4.54% (inactive) |
| O=C(Nc1cccnc1Cl)c1cc2nc3c(c(C(F)(F)F)n2n1)CCc1ccccc1-3 | 5.92% (inactive) |
| Oc1ccc(-c2cnc3ccc(NC4CCOCC4)nn23)cc1 | -2.21% (inactive) |
| CSCCC(=O)Nc1ccc(Cl)cc1 | 2.57% (inactive) |
| O=S(=O)(c1ccc(Cl)c(C(F)(F)F)c1)N1CCNCC1 | 3.58% (inactive) |
| CCOc1ccc(C(=O)NC(=S)Nc2ccc(N3CCCCC3)cc2)cc1 | -3.84% (inactive) |
| COc1ccc(S(=O)(=O)CCC(=O)Nc2ccc(C)cc2Br)cc1 | -9.1% (inactive) |
| FC(F)(F)c1cccc(CNc2nc(N3CCN(c4ccccn4)CC3)nc3c2ncn3-c2ccsc2)c1 | -7.69% (inactive) |
| C=CCn1c(SCC(=O)N2CCCCCC2)nc2scc(-c3ccc(C)o3)c2c1=O | -7.67% (inactive) |
| CCCOc1ccc(/C=N/NC(=O)OC)c(O)c1 | -15.8% (inactive) |
| O=C(Nc1ccc(N2CCC(NCCc3ccco3)CC2)cc1)C1CCCC1 | 56.3% (active) |
| Cc1ccc(C(=O)C[n+]2cc(-c3ccccc3)n3c2CCCCC3)cc1 | 38.8% (active) |
| Nc1nnc(SCC(=O)NC2CCCc3ccccc32)s1 (centres undefined) | 0.12% (inactive) |
| Cc1cccc2c1[nH]c1nc(N/N=C\c3ccc(O)cc3)nnc12 | -16.6% (inactive) |
| CCCNc1ccc2ncc(-c3cccc(OC)c3)n2n1 | 59.2% (active) |
| CCc1nc2sc(C(c3ccc(F)cc3)N3CCCC3)c(O)n2n1 (centres undefined) | -0.93% (inactive) |
| C/C(=N/NC(=O)c1ccccn1)c1ccccc1 | 14.7% (inactive) |
| Cc1ccc(CN(C)Cc2c(C(=O)N3CCN(C4CCCCC4)CC3)nc3ccccn23)o1 | -4.7% (inactive) |
| COc1ccc(/C=N/Nc2ncnc3nc[nH]c23)cc1OC | -5.99% (inactive) |
| NC(=O)c1ccc(-c2nc(NCCO)c3ncn(-c4ccsc4)c3n2)cc1 | 18.6% (inactive) |
| CCc1cccc2sc(N(Cc3ccccn3)C(=O)CSCc3ccccc3)nc12 | 2.11% (inactive) |
| FC(F)(F)c1cnc(Nc2ccc(N3CCOCC3)cc2)cc1-n1ncc2ccccc21 | -4.45% (inactive) |
| O=C(Nc1ccccn1)c1cc2c(s1)CCCC2 | 93.2% (active) |
| COc1cccc(C(=O)NC(c2cccc([N+](=O)[O-])c2)c2cc(Cl)c3cccnc3c2O)c1 (centres undefined) | 7.94% (inactive) |

| Structure (SMILES) | inhibition |
| --- | --- |
| COc1ccc(CCNc2nc3ccc(C)cc3n3cnnc23)cc1OC | -9.92% (inactive) |
| CN(C)c1cc(C(=O)N2CCN(C(=O)C(C)(C)C)CC2)nc(N(C)C)n1 | 0.22% (inactive) |
| COc1ccc(-c2nc3ncnc(NCCc4ccc(O)cc4)c3[nH]2)cn1 | 58.2% (active) |
| CCCN(CCC)S(=O)(=O)c1ccc2[nH]c(=O)ccc2c1 | -11.6% (inactive) |
| Cc1ccc2cccc(NC(=O)c3cc4ccccc4o3)c2n1 | 12.1% (inactive) |
| CC(=O)c1ccc(OCc2cc(C(=O)NCc3cccc(-n4cccn4)c3)no2)cc1 | -59.7% (inactive) |
| CC1=C(C#N)C(c2ccc(Cl)cc2Cl)C2=C(CC(c3ccccc3)CC2=O)N1 (centres undefined) | 11.3% (inactive) |
| Oc1ccc(CCNc2nc(Nc3ccc(N4CCOCC4)cc3)nc3c2ncn3-c2ccccc2)cc1 | 9.04% (inactive) |
| S=C(Nc1nc2ccccc2[nH]1)Nc1nc2ccccc2[nH]1 | -3.78% (inactive) |
| COc1ccc(/C=N/NC(=O)CNc2cccc3ccccc23)cc1Cl | 8.35% (inactive) |
| Cc1cc(/C=C2/C(=N)N3C=CSC3=NC2=O)c(C)n1-c1ccc(F)cc1 | 41.3% (active) |
| CC(=O)Nc1ccc(CN2CCOCC2)cc1 | -2.53% (inactive) |
| CCOC(=O)C1=C(C)N=c2s/c(=C\c3ccc(-c4ccc([N+](=O)[O-])cc4OC)o3)c(=O)n2C1c1ccccc1 (centres undefined) | -12.5% (inactive) |
| c1cc(-c2ccc(OC3CCNCC3)cc2)cs1 | -27.5% (inactive) |
| COc1ccc(NC(=O)/C(=C\c2ccc3c(c2)OCO3)NC(=O)c2ccccc2Cl)c(OC)c1 | 21.2% (inactive) |
| c1ccc(Nc2nccc(Nc3ccc(N4CCOCC4)cc3)n2)cc1 | 16.2% (inactive) |
| COc1cc(NC(=O)c2sc3nc(C)nc(N4CCN(C)CC4)c3c2C)cc(OC)c1 | 4.26% (inactive) |
| N#CC(=C1C(=O)c2ccccc2C1=O)c1nc2ccccc2[nH]1 | -10.3% (inactive) |
| O=C(O)c1ccc(NS(=O)(=O)c2cccc(C(F)(F)F)c2)cc1 | 0.38% (inactive) |
| O=C(/C=C/c1ccc(F)cc1)Nc1ccccc1F | 79.4% (active) |
| COc1cc2nc(CN3CCN(c4ccccc4OC)CC3)[nH]c(=O)c2cc1OC | 63.6% (active) |
| CCc1ccc2oc(-c3ccc(NC(=O)c4ccccc4[N+](=O)[O-])cc3)nc2c1 | -50.9% (inactive) |
| O=C(NCCCNc1ccc([N+](=O)[O-])cc1Cl)c1ccc(Cl)cc1 | 3.65% (inactive) |
| Cc1ccc(C(c2cc(Cl)c3cccnc3c2O)N2CCN(c3ccccn3)CC2)cc1 (centres undefined) | 38% (active) |

| Structure (SMILES) | inhibition |
| --- | --- |
| CC/C(=N/Nc1nnc2c(n1)[nH]c1ccccc12)c1ccccc1 | 0.16% (inactive) |
| Cc1c(C2=N/C(=C/c3cccc(Cl)c3Cl)C(=O)O2)cccc1[N+](=O)[O-] | -5.1% (inactive) |
| C=CCn1c(SCCC(=O)NCCc2ccccc2)nc2scc(-c3ccco3)c2c1=O | -10.1% (inactive) |
| CCOC(=O)CC(=O)CSc1ccc2nnc(-c3ccc(Cl)cc3)n2n1 | 1.1% (inactive) |
| COc1ccc(C(=O)Nc2nc3c(ccc4ccccc43)s2)c(OC)c1 | -16.5% (inactive) and -1.48% (inactive) |
| Cc1cc(C(=O)COC(=O)c2cc(Cl)cc(Cl)c2N)c(C)n1CC1CCCO1 (centres undefined) | 7.73% (inactive) |
| CCn1c(=O)cc(SCC(=O)Nc2cccc([N+](=O)[O-])c2C)c2ccccc21 | -12.2% (inactive) |
| CN(Cc1ccccc1)CC(O)COc1ccc(CNCCN2CCCCC2)cc1 (centres undefined) | 3.88% (inactive) |
| Oc1ccc(/C=N/Nc2ncc(F)c(N3CCOCC3)n2)c(O)c1 | 58.7% (active) |
| CCC(C(=O)NC(C)C)n1nc(C)c2sc3ccccc3c2c1=O (centres undefined) | 4.5% (inactive) |
| CCC(C)c1ccccc1NC(=O)CN(C)CC(=O)Nc1ccccc1SC (centres undefined) | 36.5% (active) |
| OCCNCCCOc1ccc(I)cc1 | 15.9% (inactive) |
| Cc1cc(C)cc(NC2=C(N3CCN(C)CC3)C(=O)c3ccccc3C2=O)c1 | 14.2% (inactive) |
| Cc1ccc(NC(=O)CN2CCN(c3cccc(Cl)c3)CC2)cc1 | 5.46% (inactive) |
| c1cncc(Nc2nc(NCc3nc4ccccc4[nH]3)c3ncn(-c4ccsc4)c3n2)c1 | 84.1% (active) |
| COc1ccccc1NC(CNS(=O)(=O)c1ccc(Cl)cc1)c1ccccc1 (centres undefined) | -1.96% (inactive) |
| Cc1cccc(C(=O)Nc2ccc(C(=O)N/N=C/c3ccc(O)cc3)cc2)c1 | -12.2% (inactive) |
| CCOC(=O)C1=C(C)N=c2s/c(=C\c3ccc(N(C)C)c(Br)c3)c(=O)n2C1c1ccc(OC)c(OC)c1 (centres undefined) | -28.6% (inactive) |
| CCN(CC)C(=O)C1CCCN(c2nc(NC3CC3)c3ncn(-c4ccccc4)c3n2)C1 (centres undefined) | 9.83% (inactive) |
| Cc1c(Cl)cccc1N1C(=O)C2C3CCC(C3)C2C1=O (centres undefined) | 3.02% (inactive) |
| COc1ccc(Cl)cc1Nc1nc(N2CCOCC2)c2ccccc2n1 | 15.6% (inactive) |
| CSc1ncc(Cl)c(C(=O)N2CCN(c3cccc(Cl)c3)CC2)n1 | 39% (active) |
